What all share (assay): DAPPL (digital affinity profiling via proximity ligation, sequencing); 10 mM Tris-HCl pH 7.5, 50 mM NaCl, 1 mM DTT, 4% glycerol, room temperature, 30 min; GST-TFs on glutathione beads, 16-mer random dsDNA library, 0.1% formaldehyde crosslink after washing; high values mean tight binding
One experiment addresses T1, FEV (Homo sapiens, UniProt Q99581 1-238).
T1 sequence: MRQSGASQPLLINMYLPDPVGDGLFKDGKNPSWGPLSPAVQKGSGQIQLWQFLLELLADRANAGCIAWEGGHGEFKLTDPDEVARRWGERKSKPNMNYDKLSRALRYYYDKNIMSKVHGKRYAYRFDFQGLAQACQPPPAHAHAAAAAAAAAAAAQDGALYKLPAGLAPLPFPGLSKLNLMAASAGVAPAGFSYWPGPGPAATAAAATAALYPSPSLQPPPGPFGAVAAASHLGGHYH
The following applies: protein: recombinant; tags: N-terminal GST; dsDNA, one strand shown. In outline: (§1)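 Binding signal is each hexamer's read frequency for a factor divided by its frequency in the tag-only sample. The factors were GST-fused human transcription factors from yeast, captured on glutathione beads, DNA-barcoded and pooled with that sample. Pools were incubated with 200 nmole of a random double-stranded 16-mer DNA library in Tris/NaCl/DTT/glycerol buffer at room temperature for 30 min, then washed, crosslinked with 0.1% formaldehyde, proximity-ligated with BsaI/T4 ligase (1 h, 37 °C), PCR-amplified and sequenced on an Illumina NextSeq500.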

The next experiment deals with ETV5 (Homo sapiens, UniProt P41161 1-510). The following applies: protein: recombinant; tags: N-terminal GST; dsDNA, one strand shown. In outline:
as §1

The target of another experiment is HSF1 (Homo sapiens, UniProt Q00613 1-529). The conditions noted are these: protein: recombinant; tags: N-terminal GST; chain copies: 3; dsDNA, one strand shown. In a few lines:
as §1

The target of another experiment is T2, SPIC (Homo sapiens, UniProt Q8N5J4 1-248).
T2 sequence: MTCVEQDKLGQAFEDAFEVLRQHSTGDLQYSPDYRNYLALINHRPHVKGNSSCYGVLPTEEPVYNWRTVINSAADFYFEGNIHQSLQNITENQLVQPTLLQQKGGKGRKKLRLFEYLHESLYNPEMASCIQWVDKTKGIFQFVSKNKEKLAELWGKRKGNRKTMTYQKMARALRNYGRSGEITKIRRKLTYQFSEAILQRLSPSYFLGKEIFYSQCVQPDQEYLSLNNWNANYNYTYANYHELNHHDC
The following applies: protein: recombinant; tags: N-terminal GST; dsDNA, one strand shown. In outline:
as §1

For a further experiment, the target named is ELF4 (Homo sapiens, UniProt Q99607 1-663). The following applies: protein: recombinant; tags: N-terminal GST; dsDNA, one strand shown. In outline:
as §1

In another experiment the target is T3, ELK4 (Homo sapiens, UniProt P28324-2 1-405).
T3 sequence: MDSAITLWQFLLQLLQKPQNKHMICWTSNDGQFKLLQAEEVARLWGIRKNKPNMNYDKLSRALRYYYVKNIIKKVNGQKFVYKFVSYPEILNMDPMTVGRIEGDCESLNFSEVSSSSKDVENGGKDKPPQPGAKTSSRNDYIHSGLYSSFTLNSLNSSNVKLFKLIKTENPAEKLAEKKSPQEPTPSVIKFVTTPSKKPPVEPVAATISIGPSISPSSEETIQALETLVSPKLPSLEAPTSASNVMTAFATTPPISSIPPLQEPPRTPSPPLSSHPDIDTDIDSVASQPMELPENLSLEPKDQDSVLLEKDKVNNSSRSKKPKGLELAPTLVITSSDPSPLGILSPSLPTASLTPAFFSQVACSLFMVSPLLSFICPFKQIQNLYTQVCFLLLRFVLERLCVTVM
The conditions noted are these: protein: recombinant; tags: N-terminal GST; dsDNA, one strand shown. In outline: as §1

A further experiment addresses T4, ETV2 (Homo sapiens, UniProt O00321 1-342).
T4 sequence: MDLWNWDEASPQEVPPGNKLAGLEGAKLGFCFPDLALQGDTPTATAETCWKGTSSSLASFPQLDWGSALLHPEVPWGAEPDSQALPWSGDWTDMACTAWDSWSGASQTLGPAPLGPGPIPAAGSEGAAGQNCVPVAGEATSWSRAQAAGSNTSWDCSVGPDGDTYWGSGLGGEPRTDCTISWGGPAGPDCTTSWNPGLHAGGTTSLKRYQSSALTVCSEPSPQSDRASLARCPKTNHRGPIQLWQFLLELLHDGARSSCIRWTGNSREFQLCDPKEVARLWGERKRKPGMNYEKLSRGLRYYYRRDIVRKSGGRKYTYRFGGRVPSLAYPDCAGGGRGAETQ
The conditions noted are these: protein: recombinant; tags: N-terminal GST; dsDNA, one strand shown. In a few lines: as §1

A further experiment addresses T5, ELF3 (Homo sapiens, UniProt P78545 1-371).
T5 sequence: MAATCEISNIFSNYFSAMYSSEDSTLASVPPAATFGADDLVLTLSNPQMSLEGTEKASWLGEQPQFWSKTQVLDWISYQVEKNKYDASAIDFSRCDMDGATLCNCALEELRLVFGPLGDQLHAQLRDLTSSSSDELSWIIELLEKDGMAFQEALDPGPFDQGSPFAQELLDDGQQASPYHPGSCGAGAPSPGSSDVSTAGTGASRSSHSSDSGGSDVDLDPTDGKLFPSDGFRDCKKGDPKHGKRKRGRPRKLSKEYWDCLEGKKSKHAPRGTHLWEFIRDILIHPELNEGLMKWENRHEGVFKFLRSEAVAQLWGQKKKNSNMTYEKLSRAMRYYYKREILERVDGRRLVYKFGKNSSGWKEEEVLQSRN
The conditions noted are these: protein: recombinant; tags: N-terminal GST; dsDNA, one strand shown. In a few lines:
as §1

A further experiment deals with CRX (Homo sapiens, UniProt O43186 1-299). The following applies: protein: recombinant; tags: N-terminal GST; dsDNA, one strand shown. In a few lines: as §1
Another experiment deals with ETV1 (Homo sapiens, UniProt P50549 1-477). The conditions noted are these: protein: recombinant; tags: N-terminal GST; dsDNA, one strand shown. In a few lines: as §1
For another experiment, the target named is T6, ERF (Homo sapiens, UniProt P50548 1-548).
T6 sequence: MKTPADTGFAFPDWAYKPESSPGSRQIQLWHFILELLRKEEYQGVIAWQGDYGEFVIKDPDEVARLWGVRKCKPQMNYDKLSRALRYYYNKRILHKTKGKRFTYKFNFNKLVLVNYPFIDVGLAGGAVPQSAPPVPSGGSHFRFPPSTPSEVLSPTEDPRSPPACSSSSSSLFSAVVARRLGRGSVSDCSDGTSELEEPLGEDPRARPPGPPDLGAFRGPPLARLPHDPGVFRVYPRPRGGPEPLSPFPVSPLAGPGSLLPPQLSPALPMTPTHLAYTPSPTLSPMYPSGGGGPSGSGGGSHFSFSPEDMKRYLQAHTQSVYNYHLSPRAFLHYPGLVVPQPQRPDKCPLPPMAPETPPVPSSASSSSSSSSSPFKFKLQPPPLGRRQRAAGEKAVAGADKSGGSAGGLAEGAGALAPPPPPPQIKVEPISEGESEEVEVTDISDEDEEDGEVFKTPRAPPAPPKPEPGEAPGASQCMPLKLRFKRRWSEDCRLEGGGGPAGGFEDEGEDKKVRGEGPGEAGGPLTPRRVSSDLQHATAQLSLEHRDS
The conditions noted are these: protein: recombinant; tags: N-terminal GST; dsDNA, one strand shown. In a few lines: as §1

Another experiment deals with T7, ETV3L (Homo sapiens, UniProt Q6ZN32 1-361).
T7 sequence: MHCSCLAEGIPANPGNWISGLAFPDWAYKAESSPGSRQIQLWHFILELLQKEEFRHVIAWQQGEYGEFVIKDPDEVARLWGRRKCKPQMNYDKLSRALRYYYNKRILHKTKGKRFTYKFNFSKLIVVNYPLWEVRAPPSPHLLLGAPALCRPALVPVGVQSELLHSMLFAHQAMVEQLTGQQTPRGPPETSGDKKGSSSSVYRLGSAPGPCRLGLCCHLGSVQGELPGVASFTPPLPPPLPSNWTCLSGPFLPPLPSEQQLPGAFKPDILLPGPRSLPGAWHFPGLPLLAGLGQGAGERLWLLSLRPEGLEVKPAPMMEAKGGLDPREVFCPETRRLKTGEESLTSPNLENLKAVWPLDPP
The following applies: protein: recombinant; tags: N-terminal GST; dsDNA, one strand shown. In outline:
as §1

The target of another experiment is T8, ETS2 (Homo sapiens, UniProt P15036 1-469).
T8 sequence: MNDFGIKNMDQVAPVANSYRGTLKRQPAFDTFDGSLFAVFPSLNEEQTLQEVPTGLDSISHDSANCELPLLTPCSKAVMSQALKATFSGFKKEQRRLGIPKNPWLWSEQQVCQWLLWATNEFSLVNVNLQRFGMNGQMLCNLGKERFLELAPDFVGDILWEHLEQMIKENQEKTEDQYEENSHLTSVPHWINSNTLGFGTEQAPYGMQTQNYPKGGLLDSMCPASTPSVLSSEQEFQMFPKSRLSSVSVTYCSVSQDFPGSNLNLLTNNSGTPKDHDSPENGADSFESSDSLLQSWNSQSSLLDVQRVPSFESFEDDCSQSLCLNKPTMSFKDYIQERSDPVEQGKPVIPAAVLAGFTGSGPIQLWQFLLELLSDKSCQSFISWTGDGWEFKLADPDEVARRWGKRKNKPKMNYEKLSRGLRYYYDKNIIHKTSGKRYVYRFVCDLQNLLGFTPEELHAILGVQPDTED
The following applies: protein: recombinant; tags: N-terminal GST; dsDNA, one strand shown. In outline:
as §1

The target of another experiment is T9, SPDEF (Homo sapiens, UniProt O95238 1-335).
T9 sequence: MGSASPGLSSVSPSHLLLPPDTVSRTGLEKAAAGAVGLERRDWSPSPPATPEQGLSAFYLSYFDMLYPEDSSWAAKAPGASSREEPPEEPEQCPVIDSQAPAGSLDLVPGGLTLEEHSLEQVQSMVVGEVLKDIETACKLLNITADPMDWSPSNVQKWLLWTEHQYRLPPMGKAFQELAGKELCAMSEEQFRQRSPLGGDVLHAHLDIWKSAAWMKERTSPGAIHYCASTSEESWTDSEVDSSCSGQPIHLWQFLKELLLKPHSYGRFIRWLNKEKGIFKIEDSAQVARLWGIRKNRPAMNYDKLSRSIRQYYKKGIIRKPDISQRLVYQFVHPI
The following applies: protein: recombinant; tags: N-terminal GST; dsDNA, one strand shown. In outline: as §1

The target in a further experiment is T10, ETV7 (Homo sapiens, UniProt Q9Y603 1-341).
T10 sequence: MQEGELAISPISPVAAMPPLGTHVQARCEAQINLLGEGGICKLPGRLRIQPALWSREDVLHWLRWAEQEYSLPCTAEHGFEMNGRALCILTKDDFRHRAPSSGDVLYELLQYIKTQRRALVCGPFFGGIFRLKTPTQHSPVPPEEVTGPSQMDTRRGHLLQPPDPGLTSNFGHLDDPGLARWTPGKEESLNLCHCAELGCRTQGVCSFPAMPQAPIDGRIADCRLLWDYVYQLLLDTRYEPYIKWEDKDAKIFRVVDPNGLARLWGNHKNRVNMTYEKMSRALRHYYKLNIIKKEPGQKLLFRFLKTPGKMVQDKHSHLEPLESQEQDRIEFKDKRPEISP
The conditions noted are these: protein: recombinant; tags: N-terminal GST; dsDNA, one strand shown. In a few lines:
as §1

The target of the next experiment is T11, ELF5 (Homo sapiens, UniProt Q9UKW6-2 1-255).
T11 sequence: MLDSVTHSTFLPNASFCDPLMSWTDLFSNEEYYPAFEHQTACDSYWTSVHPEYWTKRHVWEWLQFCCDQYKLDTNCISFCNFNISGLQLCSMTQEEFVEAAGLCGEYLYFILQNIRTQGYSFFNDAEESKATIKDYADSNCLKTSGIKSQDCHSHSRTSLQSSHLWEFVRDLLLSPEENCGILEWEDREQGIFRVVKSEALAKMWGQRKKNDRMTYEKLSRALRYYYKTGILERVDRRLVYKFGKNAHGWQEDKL
The conditions noted are these: protein: recombinant; tags: N-terminal GST; dsDNA, one strand shown. In a few lines:
as §1

Another experiment concerns the target T12, ETV3 (Homo sapiens, UniProt P41162-2 1-143).
T12 sequence: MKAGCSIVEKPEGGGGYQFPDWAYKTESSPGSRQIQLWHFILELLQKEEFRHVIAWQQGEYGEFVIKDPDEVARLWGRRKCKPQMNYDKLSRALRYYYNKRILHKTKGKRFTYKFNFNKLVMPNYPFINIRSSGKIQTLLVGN
The following applies: protein: recombinant; tags: N-terminal GST; dsDNA, one strand shown. In outline: as §1

The target of another experiment is ETV6 (Homo sapiens, UniProt P41212 1-452). The conditions noted are these: protein: recombinant; tags: N-terminal GST; dsDNA, one strand shown. In a few lines: as §1
ETV6, sequence (P41212 whole entry): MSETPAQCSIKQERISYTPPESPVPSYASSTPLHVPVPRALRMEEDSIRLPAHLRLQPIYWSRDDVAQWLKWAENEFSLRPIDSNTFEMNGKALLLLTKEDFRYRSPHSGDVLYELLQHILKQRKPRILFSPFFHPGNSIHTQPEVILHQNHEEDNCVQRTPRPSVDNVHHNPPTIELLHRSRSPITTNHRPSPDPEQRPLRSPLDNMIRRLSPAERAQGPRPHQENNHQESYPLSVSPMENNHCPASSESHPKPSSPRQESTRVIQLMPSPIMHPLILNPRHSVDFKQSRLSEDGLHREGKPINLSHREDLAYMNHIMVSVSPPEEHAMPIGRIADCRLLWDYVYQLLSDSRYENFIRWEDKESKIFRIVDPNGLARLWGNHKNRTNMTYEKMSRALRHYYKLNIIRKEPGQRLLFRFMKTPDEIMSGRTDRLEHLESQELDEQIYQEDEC

ELF4, sequence (Q99607 whole entry): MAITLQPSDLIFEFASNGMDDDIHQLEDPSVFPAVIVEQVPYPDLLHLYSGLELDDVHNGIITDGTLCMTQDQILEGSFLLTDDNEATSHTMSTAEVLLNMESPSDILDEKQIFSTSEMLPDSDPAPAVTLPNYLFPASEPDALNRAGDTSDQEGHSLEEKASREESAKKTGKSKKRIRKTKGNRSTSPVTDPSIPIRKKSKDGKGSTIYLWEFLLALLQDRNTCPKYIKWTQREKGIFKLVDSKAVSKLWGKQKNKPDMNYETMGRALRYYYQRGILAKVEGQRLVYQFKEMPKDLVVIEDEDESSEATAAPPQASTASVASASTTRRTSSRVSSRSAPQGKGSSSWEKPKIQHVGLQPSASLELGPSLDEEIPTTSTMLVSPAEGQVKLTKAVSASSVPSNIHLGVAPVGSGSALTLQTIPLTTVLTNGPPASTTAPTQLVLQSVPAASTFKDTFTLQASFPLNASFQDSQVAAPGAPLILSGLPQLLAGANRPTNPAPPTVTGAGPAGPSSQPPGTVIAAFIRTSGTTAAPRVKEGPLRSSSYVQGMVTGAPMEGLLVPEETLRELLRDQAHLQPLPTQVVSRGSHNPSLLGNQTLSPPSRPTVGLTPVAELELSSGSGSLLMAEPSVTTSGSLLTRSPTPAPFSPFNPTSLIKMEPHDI
ETV5, sequence (P41161 whole entry): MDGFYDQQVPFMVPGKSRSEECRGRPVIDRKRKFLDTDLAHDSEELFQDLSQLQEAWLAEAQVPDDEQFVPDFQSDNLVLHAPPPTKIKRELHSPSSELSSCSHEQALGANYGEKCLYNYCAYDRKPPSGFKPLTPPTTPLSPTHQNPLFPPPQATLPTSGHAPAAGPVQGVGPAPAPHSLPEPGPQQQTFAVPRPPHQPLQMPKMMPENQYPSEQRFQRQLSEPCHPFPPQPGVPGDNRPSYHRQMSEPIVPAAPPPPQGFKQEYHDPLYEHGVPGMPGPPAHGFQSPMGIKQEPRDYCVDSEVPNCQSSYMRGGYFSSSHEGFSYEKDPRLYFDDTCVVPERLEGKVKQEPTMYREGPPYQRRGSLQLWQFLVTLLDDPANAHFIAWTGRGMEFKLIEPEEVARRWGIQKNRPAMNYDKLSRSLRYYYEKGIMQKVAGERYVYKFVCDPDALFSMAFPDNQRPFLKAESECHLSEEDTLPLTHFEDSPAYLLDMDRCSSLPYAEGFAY
ETV1, sequence (P50549 whole entry): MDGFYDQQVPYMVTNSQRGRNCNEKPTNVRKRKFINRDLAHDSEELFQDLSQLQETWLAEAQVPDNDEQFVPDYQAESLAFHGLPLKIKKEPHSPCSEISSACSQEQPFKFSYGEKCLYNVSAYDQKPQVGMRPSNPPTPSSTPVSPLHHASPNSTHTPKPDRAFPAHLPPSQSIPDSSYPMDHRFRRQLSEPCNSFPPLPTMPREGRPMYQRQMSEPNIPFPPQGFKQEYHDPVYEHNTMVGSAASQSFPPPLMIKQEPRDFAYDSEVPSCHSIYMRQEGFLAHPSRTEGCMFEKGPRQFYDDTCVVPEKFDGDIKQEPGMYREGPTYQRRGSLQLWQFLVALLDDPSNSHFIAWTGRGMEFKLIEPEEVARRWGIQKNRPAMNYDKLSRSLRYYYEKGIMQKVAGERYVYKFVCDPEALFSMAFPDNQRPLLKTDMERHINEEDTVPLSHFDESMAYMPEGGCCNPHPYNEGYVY
HSF1, sequence (Q00613 whole entry): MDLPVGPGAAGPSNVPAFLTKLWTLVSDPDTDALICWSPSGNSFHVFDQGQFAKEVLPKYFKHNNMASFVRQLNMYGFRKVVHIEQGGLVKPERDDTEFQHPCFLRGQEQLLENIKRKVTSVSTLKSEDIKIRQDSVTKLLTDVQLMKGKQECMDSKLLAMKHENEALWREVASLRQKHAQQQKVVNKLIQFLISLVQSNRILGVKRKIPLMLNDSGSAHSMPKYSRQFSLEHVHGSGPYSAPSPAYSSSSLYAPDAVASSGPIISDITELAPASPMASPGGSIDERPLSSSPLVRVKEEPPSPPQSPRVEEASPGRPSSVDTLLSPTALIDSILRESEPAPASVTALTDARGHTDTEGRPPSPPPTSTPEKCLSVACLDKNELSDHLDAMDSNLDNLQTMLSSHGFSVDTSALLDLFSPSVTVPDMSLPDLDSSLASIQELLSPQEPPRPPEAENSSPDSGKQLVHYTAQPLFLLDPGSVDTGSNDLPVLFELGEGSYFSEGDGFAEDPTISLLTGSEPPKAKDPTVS
CRX, sequence (O43186 whole entry): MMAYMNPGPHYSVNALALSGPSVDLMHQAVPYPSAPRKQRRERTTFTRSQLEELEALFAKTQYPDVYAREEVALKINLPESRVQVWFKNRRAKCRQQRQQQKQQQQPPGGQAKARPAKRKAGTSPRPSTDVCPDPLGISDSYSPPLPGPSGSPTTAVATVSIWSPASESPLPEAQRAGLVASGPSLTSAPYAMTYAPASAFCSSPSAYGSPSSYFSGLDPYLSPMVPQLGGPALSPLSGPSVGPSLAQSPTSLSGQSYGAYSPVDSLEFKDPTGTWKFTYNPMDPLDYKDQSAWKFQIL

In the case of CTTCTG, the binding signal with FEV is 1.23 fold enrichment (6-mer frequency, TF over GST control); with ETV5, 1.35 fold enrichment (6-mer frequency, TF over GST control); with HSF1, 2.07 fold enrichment (6-mer frequency, TF over GST control); with SPIC it was 1.39 fold enrichment (6-mer frequency, TF over GST control); with ELF4 it was 1.42 fold enrichment (6-mer frequency, TF over GST control); in the experiment with ELK4, 1.57 fold enrichment (6-mer frequency, TF over GST control). The binding signal was 1.32 fold enrichment (6-mer frequency, TF over GST control) with ETV2; 1.29 fold enrichment (6-mer frequency, TF over GST control) in the experiment with ELF3; 1.49 fold enrichment (6-mer frequency, TF over GST control) in the experiment with CRX; 1.22 fold enrichment (6-mer frequency, TF over GST control) in the experiment with ETV1; 1.28 fold enrichment (6-mer frequency, TF over GST control) with ERF; 1.47 fold enrichment (6-mer frequency, TF over GST control) with ETV3L. For the same sequence, the binding signal with ETS2 was 1.34 fold enrichment (6-mer frequency, TF over GST control); with SPDEF it was 1.26 fold enrichment (6-mer frequency, TF over GST control); with ETV7 it was 1.2 fold enrichment (6-mer frequency, TF over GST control); with ELF5, 1.39 fold enrichment (6-mer frequency, TF over GST control); with ETV3 it was 1.28 fold enrichment (6-mer frequency, TF over GST control); with ETV6 it was 1.38 fold enrichment (6-mer frequency, TF over GST control).

The values are drawn from publication PMC7862700, “An all-to-all approach to the identification of sequence-specific readers for epigenetic DNA modifications on cytosine”.
